Format in all cases: functional
For experiment [1], the system named is Plasmodium falciparum. Description: GSK_TCMDC: Inhibition of Plasmodium falciparum 3D7 in whole red blood cells, using parasite LDH activity as an index of growth. Test compounds present at 2uM.
For experiment [2], the system named is Plasmodium falciparum. Kind of experiment: GSK_TCMDC: Inhibition of Plasmodium falciparum Dd2 in whole red blood cells, using parasite LDH activity as an index of growth. Test compounds present at 2uM.
Another experiment deals with HepG2. Kind of experiment: GSK_TCMDC: Percent inhibition of human HepG2 cell line. Test compounds present at 10uM.

`CN(C)c1ccc(CN2CCC(CNC(=O)c3cc(-c4cccc(F)c4)cs3)C2)cc1.O=C(O)C(F)(F)F` (stereo not drawn): the results for the Inhibition in the experiment on Plasmodium falciparum [1], in the experiment on Plasmodium falciparum [2] and in the experiment with HepG2 were 96%, 13% and 48%, respectively.
For `CCOc1cc(Cc2cnc(N)nc2N)cc(OCC)c1OCCCCC(=O)OC` the same measures were 95%, 0% and 0%.
For the molecule `O=C(Cn1c2ccccc2c(=O)c2ccc(Cl)cc21)Nc1ccc(C(F)(F)F)cc1`, the Inhibition amounted to 99% in the experiment with Plasmodium falciparum [1], 100% in the experiment with Plasmodium falciparum [2] and 30% in the experiment with HepG2.
For `Cl.O=C(Nc1ccc2c(c1)CCN(C1CCC1)CC2)c1ccc(-n2ccnc2)cn1` the same measures were 92%, 0% and 8%.
For `COc1ccc(CNC(=O)NC2CCN(c3ccnc(Nc4ccc(F)cc4)n3)C2)cc1` (stereo not drawn) the same measures were 91%, 78% and 4%.
Consider `Cc1cccc2nc(-c3cccc(-c4ccc(NC(=O)c5c[nH]cn5)cc4)c3)[nH]c12`, for which the Inhibition in the experiment on Plasmodium falciparum [1] is 100%; in the experiment with Plasmodium falciparum [2], 48%; with HepG2, 8%.
As for `COc1cccc2c(N/N=C/c3ccccc3[N+](=O)[O-])ccnc12`, the figures for the Inhibition in the experiment on Plasmodium falciparum [1], in the experiment with Plasmodium falciparum [2] and in the experiment with HepG2 were 99%, 43% and 8%, respectively.
Consider `CC(C)c1sc(N2CCN(C)CC2)nc1C(=O)Nc1cccc2c1CCCC2.O=C(O)C(F)(F)F`, for which the Inhibition in the experiment on Plasmodium falciparum [1] stood at 98%; with Plasmodium falciparum [2], 50%; in the experiment on HepG2, 3%.
In the case of `N#Cc1ccc2c(c1)CN(C1CCC(NC(=O)c3cc(-c4ccc(Cl)cc4)cs3)CC1)CCC2` (stereo not drawn), the Inhibition is 100% in the experiment on Plasmodium falciparum [1], 99% with Plasmodium falciparum [2] and 36% in the experiment on HepG2.
For `Cn1nccc1C(=O)NCCNCc1cccc(-c2ccc(-c3nc4cc(C(F)(F)F)ccc4[nH]3)cc2)c1.O=C(O)C(F)(F)F` the same measures were 100%, 98% and 51%.
The matching figures for `O=C(Nc1cccc(-c2ccc(-c3nc4cc(C(F)(F)F)ccc4[nH]3)cc2)c1)c1ccncc1`: 100%, 90% and 79%.
For `Brc1cc(Br)c2c(c1)C(NCCCNC1CCNc3c(Br)cc(Br)cc31)CCN2` (stereo not drawn) the same measures were 98%, 25% and 18%.
With `Cc1cccc2nc(-c3cccc(-c4ccc(NC(=O)C5CCCO5)cc4)c3)[nH]c12` (stereo not drawn), the values for the Inhibition with Plasmodium falciparum [1], with Plasmodium falciparum [2] and in the experiment with HepG2 were 91%, 13% and 10%, respectively.
In the case of `CCOc1ccc(-c2nonc2NC(=O)c2ccc(F)cc2)cc1OCC`, the Inhibition amounted to 100% with Plasmodium falciparum [1], 99% with Plasmodium falciparum [2] and 36% with HepG2.
For `CCOc1cc(C(=O)NCCCN2CCN(c3cccc(Cl)c3)CC2)ccc1-c1nc2cc(Cl)c(F)cc2[nH]1` the same measures were 96%, 19% and 16%.
For `O=C(Nc1cccc(-c2ccc(-c3nc4cc(C(F)(F)F)ccc4[nH]3)s2)c1)c1ccncc1` the same measures were 99%, 46% and 79%.
The matching figures for `CC(NC(=O)c1ccc(O)c(-c2ccc(Cl)c(Cl)c2)c1)C(=O)NCCN1CCOCC1` (stereo not drawn): 87%, 7% and 2%.
With `CC(C)(C)c1ccc(C(=O)Nc2ccc3nc4c(c(N)c3c2)CCCC4)cc1.Cl`, the Inhibition in the experiment with Plasmodium falciparum [1] is 100%; with Plasmodium falciparum [2], 99%; in the experiment on HepG2, 21%.
Take `CCN(CCCN1CCCCC1)c1cc(C)nc(Nc2ccc(C)c(Cl)c2)n1.O=C(O)C(F)(F)F`: the Inhibition amounted to 100% in the experiment on Plasmodium falciparum [1], 100% in the experiment on Plasmodium falciparum [2] and 32% in the experiment on HepG2.
For `CCOc1ccc(C(C)NC(=O)Nc2ccccc2)cc1OCC` (stereo not drawn), the Inhibition in the experiment with Plasmodium falciparum [1] came to 96%; in the experiment with Plasmodium falciparum [2] it was 95%; with HepG2 it was 14%.
For the molecule `N#Cc1ccc(N(CCNS(=O)(=O)c2cc(Br)c(Cl)s2)Cc2ccccc2C(F)(F)F)cc1C(F)(F)F`, the results for the Inhibition with Plasmodium falciparum [1], in the experiment on Plasmodium falciparum [2] and with HepG2 were 92%, 57% and 3%, respectively.
The matching figures for `COc1ccc(C(=O)N2CCC(C(=O)NC(C)c3ccc(-n4ccnc4)cc3)CC2)c2ccccc12` (stereo not drawn): 83%, 79% and 12%.
For the molecule `CN(C)S(=O)(=O)c1ccc(C(=O)N(c2nc(-c3ccccc3)cs2)C2CCCCC2)cc1`, the Inhibition with Plasmodium falciparum [1] is 98%; in the experiment on Plasmodium falciparum [2], 46%; in the experiment with HepG2, 7%.
The matching figures for `COc1c(C2CCN(CCCCNC(=O)c3ccc(-c4ccc(C#N)cc4)cc3)CC2)cc(Cl)c2c1CCCC2`: 93%, 59% and 45%.
For `CCCc1cc(Cc2cnc(N)nc2N)cc(CCC)c1OCCCCC(=O)OCC` the same measures were 93%, 0% and 1%.
On to `CC(C)(C)C1CCc2onc(C(=O)Nc3cc(Cl)ccc3O)c2C1` (stereo not drawn), for which the Inhibition with Plasmodium falciparum [1] is 98%; with Plasmodium falciparum [2], 82%; with HepG2 it was 5%.
For `CCCCCn1c(Sc2ccc(C#N)c([N+](=O)[O-])c2)nnc1-c1cc(OC)cc(OC)c1` the same measures were 93%, 24% and 17%.
For the molecule `COc1ccc2nccc(N3CCC(SCCNCc4cc5c(cn4)OCCO5)C3)c2n1.Cl` (stereo not drawn), the Inhibition with Plasmodium falciparum [1] is recorded as 100%; in the experiment on Plasmodium falciparum [2] it was 100%; with HepG2 it was 30%.
Consider `O=[N+]([O-])c1ccc(C2=NN(S(=O)(=O)c3c(Cl)cc(Cl)cc3Cl)CCCC2)cc1`, for which the figures for the Inhibition in the experiment on Plasmodium falciparum [1], in the experiment on Plasmodium falciparum [2] and in the experiment with HepG2 were 99%, 98% and 5%, respectively.
With `COc1cc(F)c2nccc([C@@H](O)CN3CCC(NC(=O)OCc4ccccc4)C(F)C3)c2c1` (stereo partly drawn), the values for the Inhibition with Plasmodium falciparum [1], in the experiment with Plasmodium falciparum [2] and in the experiment on HepG2 were 99%, 100% and 44%, respectively.
With `Clc1cccc(C=NNc2nc(=Nc3ccccc3)[nH]c(=Nc3ccccc3)[nH]2)c1`, the Inhibition in the experiment with Plasmodium falciparum [1] amounted to 92%; in the experiment on Plasmodium falciparum [2] it was 15%; in the experiment on HepG2, 0%.

Source of the values: ChEMBL document CHEMBL1157539, “Thousands of chemical starting points for antimalarial lead identification” (Nature, 2010).
